# High-throughput results from PubChem BioAssay.
# Most compounds without a hit are left out; they make up all but 6.6% or so of the library.
# TGFb inhibitor – blocks TGF-b signaling; actives 1.2% (n = 410,000); Potency, µM (titrated, usually from 46.1 µM), for inactives: at the top dose activity, negative = inhibition, actives largely listed as inhibitors; HepG2 CAGA-GFP TGF-b/SMAD3 reporter, GFP fluorescence, 18 h; TGF-beta stimulated, 500 pg/mL final; AID 588855; further: on the % scale 0 is the no-effect control and ±100 the full control effect; nearly all actives have a fitted effect of over 65% in size
#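 Smad-responsive CAGA-GFP expression was quantified in HEPG2 cells exposed to compounds and 500 pg/mL final TGF-beta for 18 h at 37 degrees C; unstimulated wells defined full inhibition.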
# HT1080-NT tox – kills 2HG-producing HT-1080-NT fibrosarcoma cells | HT-1080-NT fibrosarcoma viability, CellTiter-Glo ATP luminescence, 48 h | Potency, µM (doses to about 46.1 µM), without a hit: at the highest dose activity, negative = less viability, hits mostly cytotoxic | actives 1.6% (n = 360,000) | AID 686970;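 further: NT is the 2HG producing partner of a matched IDH1 knockdown line; 0% = DMSO-treated cells and -100% = media-only wells without cells; nearly all actives have a fitted effect of over 55% in size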
#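 Compounds were tested in concentration-response format on HT-1080-NT cells for 48 hours at 37 degrees C. Cell viability came from CellTiter-Glo luminescence; curves were classified by r2, response magnitude and activity.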
# HT1080 IDH1KD tx – HT-1080 IDH1 knockdown cell toxicity (counter line); HT-1080 IDH1 knockdown viability, ATP luminescence, 48 h; actives 2% (n = 360,000); Potency, µM (highest dose often 46.1 µM), for inactives: top-dose activity, negative = toxicity, actives largely listed as cytotoxic;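 further: 0% = DMSO wells and -100% = cell-free medium wells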
#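 CellTiter-Glo luminescence after 48 h compound exposure at 37 degrees C of IDH1-knockdown HT-1080 cells in 5% FBS RPMI. %Activity scaled between DMSO wells and cell-free media wells, with curves fitted and assigned curve classes.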
# HepG2 viability – HepG2 cytotoxicity, counter-screen for TGF-b inhibitors; Potency, µM (highest dose often 46.1 µM), for the others: at the highest dose activity change, negative = cytotoxicity, usual class: cytotoxic; HepG2 CAGA-GFP viability, ATP luminescence, 18 h; actives 0.76% (n = 410,000)
#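 CellTiter-Glo luminescence gave cytotoxicity after 18 hours at 37 degrees C. The cells were HepG2 CAGA-GFP in 1% FBS DMEM, stimulated with 500 pg/mL TGF-beta after compound addition. %Activity was normalised to no-cell wells (complete cell-killing) and DMSO (no toxicity), and curves were fitted and classified.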
# KB-3-1 cytotox – KB-3-1 parental cell cytotoxicity; KB-3-1 viability, CellTiter-Glo ATP luminescence, 72 h; Potency, µM (doses to about 46.1 µM), hits mostly cytotoxic; actives 1.4% (n = 400,000); further: on the % scale 0 is the no-effect control and ±100 the full control effect; nearly all actives have a fitted effect of over 60% in size
#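 Viability of parental KB-3-1 cells, measured by CellTiter-Glo luminescence, followed a 72 h incubation at 37 °C with pinned compounds in phenol-red-free DMEM containing 10% FBS.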
# KB-V1 MDR tox – kills drug-selected multidrug resistant KB-V1 cells | KB-V1 MDR cells viability, CellTiter-Glo, 72 h | Potency, µM (top dose mostly 46.1 µM), usual class: cytotoxic | actives 3.4% (n = 400,000); further: on the % scale 0 is the no-effect control and ±100 the full control effect; nearly all actives have a fitted effect of over 60% in size
#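 Cytotoxicity toward P-gp-expressing KB-V1 cells was determined as loss of CellTiter-Glo luminescence after 72 h at 37 degrees C. Compounds were tested in quantitative HTS format across a concentration range, with curves fitted to normalized data.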
# Starred values were filed as active, the others as inactive; i = inactive; ? = inconclusive; nt = no result shown; ! = repeats disagree. The call rests on the fitted dose curve; in most records, active means well fitted curve in the direction sought with a large enough effect; inconclusive means small, poorly fitted or top-dose-only effect, or another doubt; inactive means no such curve, though single readings can be large; an effect the other way counts as inactive or inconclusive. Potency means the concentration at half of the fitted maximal effect.
SMILES,TGFb inhibitor,HT1080-NT tox,HT1080 IDH1KD tx,HepG2 viability,KB-3-1 cytotox,KB-V1 MDR tox
COc1cc2c(c(OC)c1OC)-c1ccc(OC)c(=O)cc1C(NC(C)=O)CC2 (stereo unspecified),-25%,0.015µM*,?,-3%,0.0073µM*,i
Nc1ccc2c3c(cccc13)-c1ccccc1-2,97%,?,?,-18%,i,i
C[C@H]1CCC/C=C/C2C[C@H](O)CC2[C@H](O)/C=C/C(=O)O1 (stereo partly specified),0.1µM*,0.037µM*,0.029µM*,-27%,0.026µM*,0.41µM*
CCOC(=O)c1ccc(NC(=O)c2c(O)[nH]c(=O)[nH]c2=O)cc1,-11%,1%,0%,1%,i,i
Cc1ccc(CN2C(=O)CN=C(c3ccccc3)c3ccccc32)cc1,-10%,8%,1%,6%,?,18µM*
COC(=O)c1ccc(NC(=O)CSc2nc3ccc(N4C(=O)C5C6C=CC(C6)C5C4=O)cc3s2)cc1 (stereo unspecified),-6%,-29%,?,-39%,21µM*,21µM*
CC(N)C(=O)NC1C2C(=C(O)CC(O)C2O)C(=O)OC1(C)C(Cl)Cl (stereo unspecified),?,?,0.92µM*,-4%,2.1µM*,18µM*
C[C@H]1[C@@H](OS(=O)(=O)O)C[C@@H]2C[C@H]([C@@H](O)c3cc(=O)[nH]c(=O)[nH]3)NC3=NC[C@H]1N32,2.5µM*,2.1µM*,nt,-8%,1µM*,2.1µM*
C=C1C(=O)O[C@H]2C[C@@H](C)[C@@H]3C=CC(=O)[C@@]3(C)C[C@H]12,4.5µM*,?,8.2µM*,7.9µM*,?,?
C[C@]12CCC(=O)C=C1CCC1C2CC[C@@]2(C)C1CC[C@@H]2O (stereo partly specified),4%,0%,-1%,1%,4.6µM*,2.3µM*
CN(C)CC/C=C1\c2ccccc2Sc2ccc(Cl)cc21,?,21µM*,?,-68%,i,?
Nc1ccc(-c2ccccc2)cc1,14%,nt,nt,1%,i,i
CCOC(=O)c1c(-n2c(C)cc(/C=C3\C(=O)NC(=O)N(C)C3=O)c2C)sc2c1CCCC2,-10%,14%,3%,-14%,i,23µM*
Cc1ccc(-n2c(C)cc(/C=C3/C(=O)NC(=O)N(C)C3=O)c2C)cc1,-3%,-4%,0%,-11%,i,i
CCOc1cc2c(cc1OCC)-n1cccc1C(c1c(O)cccc1OC)NC2 (stereo unspecified),0%,21µM*,21µM*,-13%,?,?
N#CC(C#N)=Cc1ccc(C=C(C#N)C#N)cc1,?,?,23µM*,25µM*,?,?
Cc1ccc(C)c(N2CCN(C(=O)C3CCCN(S(=O)(=O)c4cccc5nsnc45)C3)CC2)c1 (stereo unspecified),?,nt,nt,-18%,i,i
OC(c1cccc(Cl)c1)(c1cccc(Cl)c1)C1CN2CCC1CC2 (stereo unspecified),?,23µM*,18µM*,-109%,?,?
C[C@]12CC[C@@H]3c4ccc(O)c(O)c4CC[C@H]3[C@@H]1CC[C@@H]2O,?,?,?,-49%,?,i
COc1cccc(C2CC3C(=O)C=CC2N3Cc2ccccc2)c1 (stereo unspecified),0%,-23%,-26%,-18%,?,?
COc1ccc(NC2Oc3cc4c(cc3C(c3cc(OC)c(OC)c(OC)c3)C2C)OCO4)cc1 (stereo unspecified),?,?,?,-30%,1.6µM*,5.8µM*
